# Screens as filed in PubChem.
# MITF TRPM1 HTS: activators of MITF-driven TRPM1 promoter activity in SK-MEL-5 cells; SK-MEL-5 TRPM1-promoter luciferase, 24 h; % of positive control, neutral wells = 0; activation, % at 12.5 µM; 300,000 compounds, 0.75% hits;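 active means mean activation of at least 80% with every replicate also reaching 80%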;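 further: 0% = neutral control wells and 100% = parthenolide positive control wells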
# N-glyco inh: blocks N-linked glycosylation in D54 reporter cells | D54 ERlucT glycosylation luciferase reporter, 24 h; percent of 100 nM tunicamycin response | reporter increase, % at 12.5 µM | 360,000 compounds, 0.23% hits | AID 588692;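 active means mean luciferase reporter signal, scaled so untreated is 0 and the glycosylation-blocking control 100, at or above a set limit in every replicate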;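 further: luciferase carries N-glycosylation sites so blocking glycosylation raises the light; 0% = median of neutral control wells and 100% = median of 100 nM tunicamycin wells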
# MITF TRPM1 inh: reduces MITF-dependent TRPM1 promoter luciferase signal; SK-MEL-5 TRPM1 promoter luciferase, 24 h; inhibition, % at 12.5 µM; 330,000 compounds, 0.83% hits; AID 488899;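 active means mean inhibition across replicates of 60% or more, whatever share of single replicates reaches that level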
# NSD2 inh: blocks human histone methyltransferase NSD2; inhibition, % at 12.5 µM; NSD2 peptide methylation, AlphaScreen, 120 min; 310,000 compounds, 0.54% hits; AID 743445; O96028; in the data active means inhibition above about 50%
# Wnt bcat act: Wnt/beta-catenin pathway activation; activation, % at 9.35 µM; 300,000 compounds, 1.2% hits; Wnt/beta-catenin reporter cell assay, activator, plate reader; in the data active means activation above about 30%, passing the limit was not always enough;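 further: 0% = neutral control wells and 100% = positive control wells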
# PfHsp90 set2: inhibits growth of yeast expressing Plasmodium falciparum Hsp90. S. cerevisiae expressing PfHsp90, BacTiter-Glo ATP, 48 h; yeast lacking PDR1 and PDR3 efflux regulators. inhibition, % at 9.4 µM. 310,000 compounds, 0.32% hits. AID 504621;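 active means every replicate shows inhibition above about 80%, whatever the replicate mean, limit read from the data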;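 further: 0% = DMSO neutral controls and 100% = 20 µM radicicol positive controls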
# AlphaScreen art: interferes with AlphaScreen signal, flagging NSD2 false positives; shares compounds with NSD2 inh; 1,500 compounds, 9.4% hits; AC35, µM (titrated, usually from 10 µM), for the others: at the top dose activity change, negative = signal loss; AlphaScreen artifact counterscreen, preloaded methylated H4 peptide; call rule not given here
# * hit, by the source's call; . = no result given; + = active, no number. Only some compounds are listed: those with a hit (about 2.9% of all), similar ones and a draw of the others.
SMILES,MITF TRPM1 HTS,N-glyco inh,MITF TRPM1 inh,NSD2 inh,Wnt bcat act,PfHsp90 set2,AlphaScreen art
O=C(OCc1cc(=O)n2cc(Br)ccc2n1)C1COc2ccccc2O1 (stereo unspecified),-4,0,6,3,-1,-2,.
CC(NC(=O)COC(=O)c1ccc([N+](=O)[O-])s1)c1ccccc1 (stereo unspecified),-6,2,5,66*,-6,4,-5%
COc1cc(NCCCNC(C)C)c2nccc(C)c2c1,-33,-2,37,107*,3,.,-4%
CC(=O)C1=C(O)C(=O)N(Cc2cccnc2)C1c1ccccc1 (stereo unspecified),-3,3,8,131*,.,21,-2%
Cc1ccc(-n2c(SCC(=O)Nc3ccc4c(c3)OCCO4)nnc2-c2cccnc2)cc1,.,.,.,-2,.,.,.
N#Cc1ccccc1OCC(=O)OCC(=O)N1CCN(C(=O)c2ccco2)CC1,-13,4,12,57*,-2,-33,-3%
Cc1ccc(Cn2c(SCC(=O)NCC3CCCO3)nc3c2c(=O)n(C)c(=O)n3C)cc1 (stereo unspecified),-7,-1,2,51*,-2,-21,2%
O=C(Nc1ccc(F)cc1Cl)C1CCN(C(=O)Nc2ccccc2)CC1,5,0,-3,-1,2,3,.
Cc1ccc(C(=O)C2CCN(S(=O)(=O)c3ccc(C(=O)O)cc3)CC2)cc1,-3,3,0,66*,-2,12,-5%
Cc1[nH][nH]c(=O)c1C(c1c(C)[nH][nH]c1=O)c1cn(Cc2ccccc2Cl)c2ccccc12,-27,19,28,115*,-7,-15,-22%
COC(=O)C1=C(C)N(Cc2cccc(C(F)(F)F)c2)C(=NCc2ccc(C(F)(F)F)cc2)NC1c1ccccc1C(F)(F)F (stereo unspecified),.,.,.,.,-16,.,.
COc1cc(C=O)ccc1OCc1ccncc1,-1,0,7,3,-1,-10,.
O=C(NCCc1ccccn1)C1CCCN1S(=O)(=O)c1ccc(Cl)cc1 (stereo unspecified),2,3,-4,119*,1,5,-1%
CC12CCC(C(=NO)C1=O)C2(C)C (stereo unspecified),3,1,-3,.,-2,.,.
N#Cc1c(NC(=O)c2ccncc2)sc2c1CCC2,15,2,-16,57*,7,16,-5%
CCn1c(SCC(=O)c2ccc(O)c(O)c2)nnc1-c1ccccc1OC,-4,-3,6,88*,.,8,-19%
CSc1ncccc1C(=O)NC(C)CCc1ccccc1 (stereo unspecified),-1,-1,2,-2,1,6,.
CN(CC(=O)Nc1sc2c(c1C#N)CCCCC2)Cc1nc2ccccc2c(=O)[nH]1,-16,5,17,0,-1,47,.
Cc1ccc2c(c1C)-c1c(ccc(C)c1C)C(=O)C2=O,.,-15,108*,85*,-10,103*,-8%
COc1ccccc1C(=O)NNC(=O)Cc1ccccc1,-13,-1,10,55*,-1,4,2%
Cc1ccc(C(=O)NC(=S)c2c(C)cc3ccccn23)cc1,.,-1,.,92*,29,.,6.4µM*
O=C(Cc1ccccc1)NCC1COc2ccccc2O1 (stereo unspecified),0,-1,-4,0,1,-5,.
CN(C)c1cccc2c1c(NC(=O)Nc1ccc(F)cc1F)nn2C,.,0,4,19,3,-24,.
O=C(Nc1ccc(Oc2ccccc2)cc1)C1CCN(c2nnc(-n3cccc3)s2)CC1,.,.,.,1,.,.,.
CN=C1S/C(=C/c2cc(C)n(-c3ccc(Cl)cc3F)c2C)C(=O)N1C,.,.,.,-2,.,.,.
SMILES,MITF TRPM1 HTS,N-glyco inh,MITF TRPM1 inh,NSD2 inh,Wnt bcat act,PfHsp90 set2,AlphaScreen art
Cc1cccc(-c2nnc(SCC(=O)c3ccc(O)cc3O)n2C)c1,11,1,-9,96*,1,-28,-6%
O=C(CC(Nc1ccc(Cl)cc1Cl)C(=O)O)c1ccccc1 (stereo unspecified),-14,-15,12,8,-13,21,.
Cc1cc(Cl)c(OCCN2C(=O)NC(C)(C)C2=O)c(Br)c1,-1,1,2,71*,3,-43,0%
CSc1nnc(-c2ccco2)c(-c2ccco2)n1,-21,3,27,114*,0,12,-8%
Cc1ccccc1CC(=O)N1CCN(C(=O)c2ccco2)CC1,-2,0,5,32,1,-9,.
CCn1c(-c2csc3c2CCC(C)C3)n[nH]c1=S (stereo unspecified),-6,-1,0,2,-2,6,.
Cc1ccc(C(=O)N2CC(=O)NC(=O)C2)cc1,.,1,-4,-3,0,-7,.
CN1C2CCC1/C(=C\c1ccc(F)cc1)C(=O)/C2=C/c1ccc(F)cc1,-29,20,26,8,-2,17,.
NC1=C(Br)C(=O)c2ncccc2C1=O,-94,-20,94*,101*,-6,-23,5%
CN(C)c1ccc(/C=C2/C[N+](C)(C)C/C(=C/c3ccc(N(C)C)cc3)C2=O)cc1,.,6,18,66*,2,45,9.5µM*
CC(=O)c1cccc(NC(=S)N2CCN(S(=O)(=O)c3ccc(F)cc3)CC2)c1,8,1,-8,0,25,-8,.
Nc1c2c(=O)[nH]c(O)cc2nn1-c1ccccc1,-8,1,10,100*,-1,.,-3%
COc1ccc(C=C2CCc3ccccc3C2=O)cc1,.,-10,.,-4,-1,.,.
O=C(NCc1ccc(F)cc1)C1CCCN1S(=O)(=O)c1ccccc1C(F)(F)F (stereo unspecified),4,0,-7,137*,-1,.,-3%
Cc1ccccc1-c1nnc2n1N=C(c1ccc(O)c(O)c1)CS2,.,.,.,69*,.,.,-8%
CC1(C)Cc2ccccc2C2=NNC(=O)C2=N1,-95,-8,96*,106*,15,-18,3%
Cc1cc(C(=O)COC(=O)C2=COCCO2)c(C)n1-c1ccc2c(c1)OCO2,64,0,-61,-1,28,1,.
O=C(CCCN1C(=O)/C(=C/c2cccs2)SC1=S)Nc1ccc(O)c(C(=O)O)c1,.,.,.,53*,.,.,-14%
Cc1cc(C)nc(/N=c2/ssnc2Cl)c1,-43,6,42,-1,.,.,.
